# Results from ChEMBL document CHEMBL1961873, “Compounds: GSK PKIS; Assays: Nanosyn kinase panel” (2012).
# Biological target: Fibroblast growth factor receptor 3 (Homo sapiens) (UniProt P22607)
# Settings: at 0.1 µM
# 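Further: each value is a mean percent inhibition of FGFR3.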
# Sequence of Fibroblast growth factor receptor 3 (Homo sapiens) (P22607 23-806 limits assumed): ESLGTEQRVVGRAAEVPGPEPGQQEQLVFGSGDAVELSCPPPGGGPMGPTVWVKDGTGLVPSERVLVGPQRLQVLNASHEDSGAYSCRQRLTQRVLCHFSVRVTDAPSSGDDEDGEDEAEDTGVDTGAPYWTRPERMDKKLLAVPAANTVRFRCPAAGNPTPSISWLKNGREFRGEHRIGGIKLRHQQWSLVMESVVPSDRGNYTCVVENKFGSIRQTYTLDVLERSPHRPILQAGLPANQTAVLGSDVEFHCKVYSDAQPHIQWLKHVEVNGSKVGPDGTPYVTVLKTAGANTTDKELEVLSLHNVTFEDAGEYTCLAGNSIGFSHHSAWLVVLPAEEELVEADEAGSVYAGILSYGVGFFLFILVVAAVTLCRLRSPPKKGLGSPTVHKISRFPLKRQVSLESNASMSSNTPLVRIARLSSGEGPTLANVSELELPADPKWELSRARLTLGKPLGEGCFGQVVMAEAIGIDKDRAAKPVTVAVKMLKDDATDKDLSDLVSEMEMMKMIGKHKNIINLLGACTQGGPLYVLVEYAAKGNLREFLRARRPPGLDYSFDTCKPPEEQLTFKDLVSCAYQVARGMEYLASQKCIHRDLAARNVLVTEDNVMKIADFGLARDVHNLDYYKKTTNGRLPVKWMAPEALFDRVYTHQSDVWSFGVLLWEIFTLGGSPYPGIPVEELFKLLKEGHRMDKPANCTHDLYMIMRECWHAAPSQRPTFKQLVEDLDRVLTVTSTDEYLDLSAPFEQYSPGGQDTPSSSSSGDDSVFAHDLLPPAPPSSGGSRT
row,Structure (SMILES),inhibition [%]
1,CCn1c(-c2nonc2N)nc2ccc(F)cc21,7.35
2,[O-][S+]1CCN(Cc2ccc(-c3ccc4ncnc(Nc5ccc(OCc6ccccc6)c(Cl)c5)c4c3)o2)CC1,-0.22
3,N#Cc1cccc(Nc2nccc(-c3cnn4ncccc34)n2)c1,9.72
4,CS(=O)(=O)CCNCc1nc(-c2ccc3ncnc(Nc4ccc(OCc5cccc(C(F)(F)F)c5)cc4)c3c2)cs1,4.91
5,COC(=O)c1ccc2c(c1)C(=Cc1cc(Br)c(O)c(Br)c1)C(=O)N2,8.03
6,NS(=O)(=O)c1cccc(-c2cc3ccncc3cc2OCc2ccccc2)c1,8.37
7,COc1ccc(-c2nn3ncccc3c2-c2ccnc(Nc3cccc(C(F)(F)F)c3)n2)cc1,2.6
8,Cc1cc(O)cc(C)c1/C=C/c1cncc(C(=O)N(C)C)c1,3.74
9,COc1cc(/C=N/Nc2ncnc3c2cnn3C(C)C)ccc1O,1.62
10,CCOc1nccc2c1nc(-c1nonc1N)n2CC,5
11,Oc1cccc(-c2nc(-c3ccccc3)[nH]c2-c2ccncc2)c1,4.28
12,Nc1nccc(C#Cc2cncnc2Nc2ccc(OCc3cccc(F)c3)c(Cl)c2)n1,5.34
13,Cc1ccc2c(-c3ccnc(Nc4ccc5c(c4)OCCO5)n3)c(-c3ccc(C(F)(F)F)cc3)nn2n1,-1.98
14,CS(=O)(=O)Nc1cccc(-c2ccc3c(NC(=O)C4CC4)n[nH]c3c2)c1,1.56
15,Cc1cc(-c2ccccn2)cc(C)c1/C=C/c1cncc(-c2nn[nH]n2)c1,5.34
16,CN(C)CCCn1c(-c2nonc2N)nc2cnccc21,6.01
17,Cc1cc(Cl)cc2c1NC(=O)C2=NNc1ccc(S(N)(=O)=O)cc1,1.47
